# Assay results reported in PubChem BioAssay AID1259420 (Broad Institute, 2018).
# Several values for one entry are separate records, joined by “and”; a condition that tells them apart may be missing. Equal values may be shown once. The campaign covered roughly 1,000 compounds. About 250 (25%) were called active. Roughly 31% stayed inconclusive and do not appear here. A selection follows. Potency and affinity values are given separately. A number with no mark means an inactive call. No rule for the calls is given here.
# Test: compound activity on host-cell Toxoplasma growth – dose response (AID 1259420);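 also: host cells were HeLa; final incubation lasted 72 hours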
# Details: Toxoplasma gondii growth in host cells, no IFN-gamma; at 19.5 µM unless noted
row,SMILES,max activity
1,Cn1nc2c(c1C(=O)Nc1ccc(N3CCCCC3)c(F)c1)CCCC2,25.8% [at 10 µM]
2,Cc1ccccc1-c1ccc([C@H]2[C@@H](CO)N3C(=O)CN(C(=O)c4ccncc4)C[C@@H]23)cc1,-13.9% [at 0.16 µM]
3,CN(C)C1CCN(Cc2cccc(C#N)c2)C(C(=O)O)C1 (stereo not given),8.23%
4,Cc1nnsc1CN(C)Cc1[nH]c2ccc(F)cc2c1C,12.6% [at 0.16 µM]
5,CC(C)NC(=O)N1CC(=O)N2[C@H](CO)[C@H](c3ccc(/C=C/c4ccccc4)cc3)[C@@H]2C1,20.9%
6,COc1ccc(-c2nc(NCCN3CCOCC3)c3ccccc3n2)cc1,8.12%
7,COc1ccc(-c2nc(NCCN3CCC(C)CC3)c3ccccc3n2)cc1,5.6% [at 10 µM]
8,COc1ccc(-c2nc(NCCN3CCN(C)CC3)c3ccccc3n2)cc1,12.8%
9,COc1ccc(-c2ccc([C@H]3[C@H]4CN(Cc5ccccc5)CC(=O)N4[C@H]3CO)cc2)cc1,43.4%
10,COc1ccc(-c2nc(NCCCN3CCCC3)c3ccccc3n2)cc1,7.2%
11,CC(c1cc2ccccc2s1)N(O)C(N)=O (stereo not given),-4.76% [at 5 µM]
12,CN1[C@H](CO)[C@@H]2c3ccccc3N(C(=O)C3CCCCC3)C[C@@H]21,-10.7% [at 0.3 µM]
13,C/C=C/c1ccc([C@@H]2[C@@H](CO)N3CCCCN(CCC(F)(F)F)C[C@@H]23)cc1,39.6%
14,C/C=C/c1ccc([C@H]2[C@@H](CO)N3CCCCN(S(=O)(=O)c4ccc(OC)cc4)C[C@H]23)cc1,19.6%
15,O=S(=O)(c1ccccc1)N1CCCCN2[C@@H](CO)[C@H](c3ccc(C#CC4CCCC4)cc3)[C@@H]2C1,49.6%
16,O=S(=O)(c1cccs1)N1CCCCN2[C@@H](CO)[C@@H](c3ccc(/C=C/c4ccccc4)cc3)[C@@H]2C1,38.2%
17,CCC[C@@]1(CCc2ccccc2)CC(=O)C([C@H](CC)c2cccc(NS(=O)(=O)c3ccc(C(F)(F)F)cn3)c2)C(=O)O1 (stereo not given in full),6.55% [at 10 µM]
18,Cc1ccc(-c2ccc([C@H]3[C@@H](CO)N4C(=O)CN(C(=O)NC(C)C)C[C@@H]34)cc2)cc1,-19.8% [at 5 µM]
19,COCCC(=O)c1cc2c(s1)CCN2Cc1cccnc1,-10.9% [at 0.6 µM]
20,CN1CCC(=C2c3ccccc3C=Cc3ccccc32)CC1,23.8%
21,N#C[C@@H]1[C@H](c2ccc(C#Cc3cccc(F)c3)cc2)[C@H](CO)N1C(=O)C1CCOCC1,23.4%
22,N#C[C@H]1[C@@H](c2ccc(C3=CCCCC3)cc2)[C@@H](CO)N1C(=O)Nc1ccccc1F,15.8% [at 10 µM]
23,N#C[C@H]1[C@H](c2ccc(C#Cc3cccc(F)c3)cc2)[C@@H](CO)N1C(=O)C1CCOCC1,10.6%
24,N#C[C@H]1[C@@H](c2ccc(-c3cccnc3)cc2)[C@@H](CO)N1C(=O)Nc1ccc(F)cc1,7.86%

row,SMILES,max activity
1,N#C[C@H]1[C@H](c2ccc(C#Cc3ccccc3F)cc2)[C@@H](CO)N1C(=O)c1cccnc1,-12.3% [at 10 µM]
2,CCCNC(=O)N1C[C@@H]2N[C@H](C1)C2c1ccc(-c2ccccc2C)cc1 (stereo not given in full),14.1% and 25.2%
3,COc1ccc(-c2ccc([C@H]3[C@H](C#N)N(C(=O)NC(C)C)[C@H]3CO)cc2)cc1,23.7%
4,COc1cccc(C#Cc2ccc([C@H]3[C@@H](C#N)N(C(=O)c4ccccn4)[C@@H]3CO)cc2)c1,21.5%
5,CC(C)C#Cc1ccc([C@@H]2[C@H]3CN(S(=O)(=O)c4ccccc4)CC(=O)N3[C@H]2CO)cc1,15.9%
6,CN1C[C@H]2CN(Cc3ccc4c(c3)OCO4)CCC[C@@]2(C(=O)O)C1,-10.3% [at 5 µM]
7,CS(=O)(=O)N1CC(=O)N2[C@H](CO)[C@@H](c3ccc(C#CCC4CCCC4)cc3)[C@@H]2C1,58.7%
8,CC(C)C#Cc1ccc([C@H]2[C@H](CO)N3C(=O)CN(C(=O)NC4CCCC4)C[C@@H]23)cc1,-11.2%
9,COc1ccccc1-c1ccc([C@H]2[C@H](CO)N[C@@H]2C#N)cc1,29.5%
10,N#Cc1cccc(-c2ccc([C@H]3[C@H]4CN(Cc5ccccc5F)CCCCN4[C@H]3CO)cc2)c1,25.1%
11,N#Cc1cccc(-c2ccc([C@@H]3[C@H]4CN(Cc5ccccc5F)CCCCN4[C@H]3CO)cc2)c1,-16.7% [at 0.6 µM]
12,COc1ccccc1C#Cc1ccc([C@@H]2[C@@H](CO)N3CCCCN(C(=O)C4CCC4)C[C@H]23)cc1,18.4% [at 10 µM]
13,COc1ccccc1C#Cc1ccc([C@H]2[C@@H](CO)N3CCCCN(C(=O)C4CCC4)C[C@@H]23)cc1,-3.84% [at 0.16 µM]
14,O=C(C1CCC1)N1C[C@@H]2N[C@H](C1)C2c1ccc(/C=C/c2ccccc2)cc1 (stereo not given in full),-22.2% [at 0.3 µM]
15,NCCNC(=O)c1nc(-c2ccc(Br)o2)no1,7.54% [at 0.08 µM]
16,O=C(Cc1cccnc1)N1CC(=O)N2[C@@H](CO)[C@H](c3ccc(C4=CCCCC4)cc3)[C@@H]2C1,18.9% [at 0.16 µM]
17,Cc1nc2c(cnn2-c2ccccc2)c(=O)n1-c1cccc2ccccc12,-11.1% [at 10 µM]
18,CCS(=O)(=O)N1CCc2nc(-c3cccc(F)c3)nc(NC3CC3)c2C1,-10.7% [at 2.6 µM]
19,COCC1(C(=O)N2CCc3c(nc(-c4ccccc4)[nH]c3=O)C2)CCC1,24.5%
20,CC(C)CNC(=O)[C@H]1C[C@H]2CN(Cc3cccc(Cl)c3)C[C@H]1O2,13.8% [at 0.3 µM]
21,Cc1ccc(CN2C[C@@H]3C[C@H](C(=O)Nc4ccccc4)[C@@H](C2)O3)cc1,4.12% [at 0.6 µM]
22,CC(C)(C)c1nc2ccccc2c2nnc(SCc3ccccn3)n12,9.04% [at 0.3 µM]
23,CN1CCN(Cc2cnc3n2CCN(CC2CCOCC2)C3)CC1,22.9% [at 1.2 µM]
24,CN(C)C(=O)CN1CCOCC2(CCN(CC3CCOC3)CC2)C1 (stereo not given),12.7%

row,SMILES,max activity
1,CN1CCCN(C(=O)c2cc3c(c4ccccc4n3CC3CC3)n2S(C)(=O)=O)CC1,25.4%
2,O=C(c1cnccn1)N1CC(=O)N2[C@H](CO)[C@H](c3ccc(/C=C/c4ccccc4)cc3)[C@@H]2C1,9.53% [at 10 µM]
3,COC12CC(COC(=O)c3cncc(Br)c3)CN(C)C1Cc1cn(C)c3cccc2c13 (stereo not given),-18.1% [at 1.2 µM]
4,CC(=O)NCc1nnn2c1CN(c1ncccn1)CCC2,-8.02% [at 0.6 µM] and 9.77% [at 0.6 µM]
5,COc1ccc(-c2ccc3c(c2)[C@@H]2[C@@H](CCN2C(=O)c2ccncc2)[C@H](CO)N3C)cc1,-18.6% [at 5 µM]
6,CN1c2ccc(C#Cc3cccnc3)cc2[C@@H]2[C@@H](CCN2C(=O)c2cccc(F)c2)[C@H]1CO,5.34%
7,CCC(=O)N1CC[C@@H]2[C@@H](CO)N(C)c3ccc(-c4ccc(C#N)cc4)cc3[C@@H]21,-14.1% [at 1.2 µM]
8,CC(C)NC(=O)N1CC[C@@H]2[C@H]1c1cc(-c3ccc(F)cc3)ccc1N(C)[C@H]2CO,11.4% [at 10 µM]
9,COc1cccc(-c2ccc3c(c2)[C@@H]2[C@@H](CCN2C(=O)c2ccccc2F)[C@@H](CO)N3C)c1,24%
10,CCC(=O)N1CC[C@@H]2[C@H]1c1cc(-c3ccc(C#N)cc3)ccc1N(C)[C@H]2CO,-11.1% [at 0.6 µM]
11,NC(N)=N/N=C/c1c(Cl)cccc1Cl,-13.6% [at 2.35 µM]
12,C=CCN1C(=O)CCCC12CCCN(S(=O)(=O)Cc1ccccc1)C2 (stereo not given),-8.38% [at 10 µM]
13,CN(C)CCNC(=O)c1c2c(NCc3cccnc3)ncnc2n2ccccc12,8.13% [at 10 µM]
14,CCN1Cc2c(C(=O)Nc3ccc(C)cc3)ncn2-c2ccccc2S1(=O)=O,-12.3% [at 0.16 µM]
15,CC(C)N1c2ccc(F)cc2[C@@H]2CN(C(=O)c3ccco3)CC[C@H]21,9.4%
16,Cc1ccccc1-c1ccc([C@@H]2[C@@H](CO)N3CCCCN(S(=O)(=O)Cc4ccccc4)C[C@H]23)cc1,6.43% [at 10 µM]
17,Cc1ccoc1C(=O)N1CC[C@H]2CO[C@@H](CN3CCN(C)CC3)[C@@H]2C1,-13%
18,COc1ccc(C[C@H]2CN(C(=O)c3ccnn3C)CC[C@H]2OC)cc1,-12.6% [at 5 µM]
19,O=C(Nc1ccccc1)[C@@H]1[C@@H](CO)[C@@H]2Cn3c(ccc(C4=CCCCC4)c3=O)[C@@H]2N1Cc1cocn1,-11.6% [at 10 µM]
20,CCOCC1CC2(CCN(C(=O)COc3ccc(C)cc3)CC2)CO1 (stereo not given),-10.4% [at 5 µM]
21,CCN1CC2(CCN(C(=O)COc3ccccc3)CC2)COc2ccccc2S1(=O)=O,-3.38% [at 2.6 µM]
22,CC(C)n1ncc(NC(=O)Cn2ccc(-c3ccc(C(F)(F)F)cc3)n2)n1,-7.47% [at 0.3 µM]
